High-throughput results from PubChem BioAssay.
The list is not random: actives were taken first. Their share in the collection is about 7.1%.
p53 reactivator: restores transcriptional activity of mutant p53 | H1299 p53-A138V BP100-luciferase reporter, luminescence, 24 h | Potency, µM (titrated, usually from 92.2 µM), most hits filed as activators | 320,000 compounds, 0.063% hits | AID 504706; further: nearly all actives have a fitted effect of over 45% in size
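p53-null H1299 cells stably carrying temperature-sensitive p53-A138V and a BP100-luciferase reporter were pinned with compounds (4-point, 1:5 series) and held 24 hrs at 37 deg C. Luminescence was read 10 min after detection reagent.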
ELG1 DNA repair: inhibitors of ELG1-dependent DNA repair in HEK293T cells | 330,000 compounds, 2.3% hits | HEK293T ELG1-luciferase reporter, luminescence, 16 h; DNA damage induced by 5-fluorouridine | Potency, µM (doses to about 46.1 µM), usual class: inhibitors; further: nearly all actives have a fitted effect of over 55% in size
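In this reporter screen, reduction of luminescence relative to DMSO vehicle indicated activity. Compounds and 5-fluorouridine were added together to 2,000 cells per well, incubated for 16 hr at 37 °C, then developed with ONE-Glo.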
MCF10A rereplic: inducers of DNA re-replication in MCF 10A breast cells. 350,000 compounds, 2.9% hits. MCF 10A DNA re-replication, Hoechst nuclear intensity, 48 h. AID 624296. Potency, µM (top dose mostly 46.1 µM), most hits filed as activators; further: nearly all actives have a fitted effect of over 50% in size
ELG1 genotox: inducers of genotoxicity in HEK293T ELG1-luciferase cells. 330,000 compounds, 1.3% hits. HEK293T ELG1-luciferase reporter, luminescence, 16 h. AID 504466. Potency, µM (top dose mostly 46 µM), most hits filed as activators; further: nearly all actives have a fitted effect of over 60% in size
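Genotoxic stress is detected as increased luminescence from luciferase-tagged ELG1 in HEK293T cells, measured with ONE-Glo after a 16 hr treatment at 37 °C.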
AT treatment: candidate therapy for ataxia-telangiectasia; Potency, µM (highest dose often 57.5 µM), most hits filed as activators; 320,000 compounds, 0.19% hits; F2112 A-T fibroblasts, KAP-1 phosphorylation AlphaLISA; neocarzinostatin DNA damage 30 min before lysis; further: nearly all actives have a fitted effect of over 45% in size
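hTERT-immortalized A-T patient fibroblasts (F2112), 500 cells/well in OPTI-MEM, 1% FBS, got compounds for 60 min, then NCS for 30 min at 37C. Lysates were then assayed for phospho-KAP-1 by AlphaLISA (anti-pKAP1 donor, anti-KAP1 acceptor beads), 6 hr at 25C.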
SW480 rerep: induces DNA re-replication in SW480 colon adenocarcinoma cells. 340,000 compounds, 1.8% hits. Potency, µM (doses to about 46.1 µM), hits mostly activators. SW480 DNA re-replication, Hoechst DNA content imaging, 48 h. AID 624297; further: nearly all actives have a fitted effect of over 55% in size
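250 cells/well; 23 nL cpd via pin tool; 48 hr, 37 C, 5% CO2; Hoechst 40 min; imager read of total nuclear intensity, ex 405/em 500-530 nm.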
Large screens that a line does not name were inactive. The call rests on the fitted dose curve; in most records, active means well fitted curve in the direction sought with a large enough effect; inconclusive means small, poorly fitted or top-dose-only effect, or another doubt; inactive means no such curve, though single readings can be large; an effect the other way counts as inactive or inconclusive.

COc1ccc(C(C)=O)cc1CN1CCCCC1	MCF10A rereplic 15µM
Cc1ccc(N=c2ssnc2Cl)cc1	ELG1 DNA repair inconclusive, MCF10A rereplic inconclusive, SW480 rerep inconclusive
O=S(=O)(Cc1ccccc1)N1CCN(Cc2ccc(Br)cc2)CC1	ELG1 DNA repair inconclusive, ELG1 genotox 16.4µM
CCCC(C(=O)NC1CCCC1)N(CC1CCCO1)C(=O)CNS(=O)(=O)c1ccc(F)cc1 (stereo unspecified)	none
CCCCNC(=O)NNC(=O)c1cc(C)on1	none
N#C/C(=C\c1c(Cl)cccc1Cl)c1nn(-c2ccccc2)c(-n2cccc2)c1C#N	ELG1 DNA repair inconclusive, MCF10A rereplic 16µM
COC(=O)[C@@H]1[C@@H](C#N)C2(c3ccccc3-c3ccccc32)N(c2ccc(Cl)cc2)N1C#N	MCF10A rereplic 5.17µM, SW480 rerep inconclusive
CCC(=O)c1ccc(OCCSc2ncccn2)cc1	ELG1 DNA repair inconclusive, ELG1 genotox 3.7µM
COc1cccc(C(=O)Nc2nc3ccccc3s2)c1	ELG1 DNA repair inconclusive, ELG1 genotox 4.1µM, SW480 rerep inconclusive
Cc1ccc(C)c(C(=O)NCCN(C)C)c1	MCF10A rereplic inconclusive
CN(C)N=Nc1nc2c([nH]1)c(=O)n(C)c(=O)n2C	none
CCn1nc(NC(=O)C(C)C)c2cc3cccc(C)c3nc21	MCF10A rereplic inconclusive, AT treatment inconclusive, SW480 rerep 8.2µM
Cc1ccc(C(=O)c2ccc(C)cc2)cc1	none
COc1ccc(NC(=O)/C=C/c2cccc(Br)c2)cn1	ELG1 DNA repair inconclusive
Fc1ccc(-n2nnc(-c3cccnc3Cl)n2)cc1	p53 reactivator inconclusive, ELG1 DNA repair inconclusive, ELG1 genotox 5.8µM
CC(C)CC(=O)Nc1ccccc1N1CCN(c2ccc(F)cc2)CC1	ELG1 DNA repair inconclusive
CCn1c(SCC(=O)Nc2nc(C)cs2)nnc1-c1ccncc1	none
CC(OC(=O)c1ccc(F)cc1)C(=O)Nc1nc(-c2cccc([N+](=O)[O-])c2)cs1 (stereo unspecified)	ELG1 DNA repair inconclusive
Cc1cc(NC(=O)c2sc3ccccc3c2O)no1	p53 reactivator inconclusive, ELG1 DNA repair inconclusive, ELG1 genotox 10µM, SW480 rerep inconclusive
COc1ccccc1-c1sc2cc3c(cc2c1C#CCO)OCO3	ELG1 DNA repair inconclusive, MCF10A rereplic 21µM
Cc1cccc(NC(=S)NNC(=O)Cc2ccccc2)c1	none
O=c1c2ccccc2nc(COc2ccccc2)n1/N=C/c1cn[nH]c1-c1ccccc1	ELG1 DNA repair 6.5µM, MCF10A rereplic inconclusive
Cc1[nH][nH]c(=O)c1C(c1c(C)[nH][nH]c1=O)c1cn(Cc2ccccc2Cl)c2ccccc12	MCF10A rereplic 6.51µM, SW480 rerep 16.4µM
CCCN(C(=O)c1ccc(OCC(C)C)cc1)c1c(N)n(Cc2ccccc2)c(=O)[nH]c1=O	none
O=C(O)C1CCCN1C(=O)C1CCN(S(=O)(=O)c2cccc(C(F)(F)F)c2)CC1 (stereo unspecified)	none
c1cnc(SCCOc2ccc3c(c2)CCC3)nc1	p53 reactivator inconclusive, ELG1 DNA repair inconclusive, ELG1 genotox 4.6µM
Cn1cccc1/C=C1\CC(C(C)(C)C)C/C(=C\c2cccn2C)C1=O (stereo unspecified)	ELG1 DNA repair inconclusive, MCF10A rereplic 3.7µM, SW480 rerep inconclusive
COc1ccc(NC(=S)N2CCN(c3ccc([N+](=O)[O-])cc3)CC2)cc1OC	ELG1 DNA repair 13µM, MCF10A rereplic inconclusive
c1ccc(CN(CCN2CCOCC2)Cc2ccccc2)cc1	none (no result: p53 reactivator, ELG1 DNA repair, ELG1 genotox, AT treatment)
COc1cc(C(C[N+](=O)[O-])c2c(-c3ccccc3)cc3ccccn23)cc(OC)c1OC (stereo unspecified)	ELG1 DNA repair inconclusive, MCF10A rereplic inconclusive, ELG1 genotox inconclusive, SW480 rerep 12µM (no result: AT treatment)
O=C(NCCCCNC(=O)C1CCCC1)C1CCCC1	none
O=C(Nc1cc2c3c(c1)CC(=O)N3CCC2)c1ccco1	ELG1 DNA repair inconclusive, ELG1 genotox inconclusive (no result: AT treatment)
CC1(C)CC(N2CCN(c3ccccc3)CC2)=CC(=[N+]2CCCC2)C1	ELG1 DNA repair inconclusive
Cc1ccc(C2=NN(C(=O)CCl)C(c3cccs3)C2)o1 (stereo unspecified)	ELG1 DNA repair inconclusive, MCF10A rereplic inconclusive, SW480 rerep 5.8µM
O=C(c1ccccc1F)N1CCN(S(=O)(=O)c2ccc3c(c2)OCCO3)CC1	ELG1 DNA repair inconclusive
O=C(COc1ccc2c(c1)OCO2)Nc1nncs1	ELG1 DNA repair inconclusive, ELG1 genotox inconclusive
CCOC(=O)c1c2ccc(OCC(=O)N/N=C/c3ccc(C)cc3)cc2n2ccccc12	ELG1 DNA repair inconclusive, MCF10A rereplic 2.6µM, SW480 rerep inconclusive
Cc1nn(Cc2ccc(C(=O)Nc3nccs3)cc2)c(C)c1Cl	ELG1 DNA repair inconclusive, MCF10A rereplic 5.8µM
COc1cccc(/C=C/C(=O)NNC(=O)c2ccco2)c1OC	ELG1 DNA repair inconclusive, ELG1 genotox inconclusive
Clc1cccc(-c2nc(NCCCN3CCOCC3)c3ccccc3n2)c1	ELG1 DNA repair inconclusive
CNC(=O)/C(C#N)=C/c1c(N2CCCCCC2)nc2c(C)cccn2c1=O	none
COc1ccc(-c2oc3cccnc3c2C#CC2(O)CCCCC2)cc1	ELG1 DNA repair inconclusive, MCF10A rereplic 18.4µM (no result: p53 reactivator)
C/C(=N/NC(=O)c1ccccn1)c1c[nH]c2ccccc12	ELG1 DNA repair inconclusive, ELG1 genotox 10.3µM
CN(C(=O)CN1C(=O)c2cccc(N)c2C1=O)C1CCCCC1	none
COc1ccc(S(=O)(=O)Nc2ccc(O)c(Sc3ncn[nH]3)c2)cc1	SW480 rerep inconclusive
COc1ccccc1Oc1ccc2c(c1)C(=O)N(c1cccc3ncccc13)C2=O	none
CC(C)(C)c1cc(NC(=O)CSc2nnc(N)s2)n(-c2ccccc2)n1	none
